Unmarked numbers belong to inactive results. Records with an inconclusive call do not appear. Activity calls are given as the source filed them. Calls follow the shape of the dose curve; as a rule, active = well fitted curve in the direction sought with a large enough effect; inconclusive = small, poorly fitted or top-dose-only effect, or another doubt; inactive = no such curve, though single readings can be large; an effect the other way counts as inactive or inconclusive.

This is an account of results in PubChem BioAssay (NCATS).

Assay [1] in a line: Cellular Toxicity (caspase-3) Hek293 (AID 664).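 Also: cells exposed to compound for 16 h at 37 °C before readout.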 The gist of the method:
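HEK293 cells were exposed to compounds in complete medium for 16 hr at 37 °C, then caspase-3/7 activity was read by Caspase-Glo 3/7 luminescence after 20 min at room temperature. Data normalized to DMSO and 100 uM tamoxifen; AC50 from Hill fits.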

Assay [2] can be described thus: Cellular Toxicity (caspase-3) N2a (AID 665).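 Also: compound exposure lasted 16 h at 37 °C before readout.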 The gist of the method:
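Mouse N2a neuroblastoma cells (1500/well) were treated with compounds for 16 h at 37 °C, then caspase-3/7 activity was read by Caspase-Glo luminescence after 1 h at room temperature. Data were normalized to DMSO and 10 uM staurosporine; AC50 from Hill fits.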

Assay [3] is described as follows: Cellular Toxicity (caspase-3) NIH 3T3 (AID 666).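 Also: 0% = DMSO basal and 100% = 100 µM tamoxifen stimulation.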 Put shortly: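 Mouse NIH 3T3 fibroblasts (1000 cells/well) were treated with compound for 16 hr at 37°C in complete medium; caspase-3/7 activity was read by Caspase-Glo luminescence. Normalized to DMSO and 100 uM tamoxifen; AC50 from Hill fits.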
A short description of assay [4]: Cellular Toxicity (caspase-3) Renal Proximal Tubule (AID 667).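 Also: cells exposed to compound for 16 hours at 37 °C before detection; 0% = DMSO basal and 100% = 10 µM staurosporine.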 Put shortly: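 Caspase-Glo 3/7 read-out, rat primary kidney proximal tubule cells. Compound exposure 16 h, 37 °C; detection after 1 h at RT. Activity scaled to DMSO and 10 uM staurosporine.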
Assay [5] has as its target Guanine nucleotide-binding protein G(i) subunit alpha-1 (Homo sapiens) (UniProt P63096). Description: qHTS Assay for Inhibitors of RGS12 GoLoco Motif Activity (Green Fluorophore) (AID 879).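 Also: 0% = labeled peptide with Gαi1 and full inhibition = labeled peptide alone without protein; negative values mean loss of peptide binding seen as reduced polarization.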 Put shortly:
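Fluorescence polarization assay: 50 nM Gαi1 with 10 nM FITC-labeled RGS12 GoLoco peptide in 10 mM Tris pH 7.5, 150 mM NaCl, 0.1 mM GDP, 0.05% NP40, 10 min at room temperature with compound.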

The target of assay [6] is Cytochrome P450 3A4 (Homo sapiens) (UniProt P08684). Description: qHTS Assay for Inhibitors and Substrates of Cytochrome P450 3A4 (AID 884). Also: series mostly up to about 57 µM; % is scaled to controls: 0 for no effect and ±100 for the full control effect; nearly all actives have a fitted effect of over 50% in size. Put shortly: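 20 nM human CYP3A4 with 25 uM Luciferin-PPXE (at KM) in 200 mM KPO4, preincubated 10 min with compound; NADPH regeneration started a 60 min RT reaction. Luciferin detected by luminescence, normalized to 57 uM ketoconazole as full inhibition.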
Chain of Cytochrome P450 3A4 (Homo sapiens) (P08684 whole entry, looked up): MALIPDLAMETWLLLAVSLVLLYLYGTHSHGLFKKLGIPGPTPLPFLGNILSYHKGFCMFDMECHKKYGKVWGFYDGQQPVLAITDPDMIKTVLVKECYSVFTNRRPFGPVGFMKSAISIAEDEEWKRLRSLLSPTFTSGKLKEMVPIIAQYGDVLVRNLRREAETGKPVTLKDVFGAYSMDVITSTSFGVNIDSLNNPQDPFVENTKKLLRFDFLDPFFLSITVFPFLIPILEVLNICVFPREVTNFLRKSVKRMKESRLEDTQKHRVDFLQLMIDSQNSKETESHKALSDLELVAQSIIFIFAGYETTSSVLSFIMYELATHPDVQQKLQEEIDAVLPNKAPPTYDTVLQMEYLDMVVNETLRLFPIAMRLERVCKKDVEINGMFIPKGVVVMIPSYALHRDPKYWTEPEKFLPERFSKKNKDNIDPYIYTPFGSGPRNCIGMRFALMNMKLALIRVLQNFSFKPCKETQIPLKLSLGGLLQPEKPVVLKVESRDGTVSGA
A general note: qHTS replaces the single test concentration by a dilution series.

The target in assay [7] is Cytochrome P450 2C9 (Homo sapiens) (UniProt P11712). Description: qHTS Assay for Inhibitors and Substrates of Cytochrome P450 2C9 (AID 883). Also: nearly all actives have a fitted effect of over 60% in size. Also: potency is read from the fitted curve at half-maximal effect. As to activity change, negative = inhibition: % is scaled to controls: 0 for no effect and ±100 for the full control effect. The gist of the method: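 Human CYP2C9 (10nM) hydroxylated Luciferin-H (100uM, at its KM) to luciferin in 25mM KPO4. Compound was preincubated 10 min at 37C, then NADPH regeneration started a 60 min reaction at 37C. Luminescence was read after detection reagent, normalized to 57uM sulphaphenazole.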
Chain of Cytochrome P450 2C9 (Homo sapiens) (P11712 whole entry, looked up): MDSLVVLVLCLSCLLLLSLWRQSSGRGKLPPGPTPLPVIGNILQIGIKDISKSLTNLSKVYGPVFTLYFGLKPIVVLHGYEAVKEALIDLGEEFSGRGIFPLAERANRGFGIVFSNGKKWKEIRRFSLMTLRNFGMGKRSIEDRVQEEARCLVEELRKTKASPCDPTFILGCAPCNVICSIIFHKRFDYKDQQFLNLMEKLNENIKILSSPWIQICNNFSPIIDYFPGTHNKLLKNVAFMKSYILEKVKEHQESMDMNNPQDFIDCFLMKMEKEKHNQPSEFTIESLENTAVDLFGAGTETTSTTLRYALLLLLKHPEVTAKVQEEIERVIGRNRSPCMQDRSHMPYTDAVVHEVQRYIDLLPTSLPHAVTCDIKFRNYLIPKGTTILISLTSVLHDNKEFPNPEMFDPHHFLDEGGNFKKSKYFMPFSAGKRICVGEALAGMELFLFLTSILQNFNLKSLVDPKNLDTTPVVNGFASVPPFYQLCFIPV

Assay [8] concerns the target Cytochrome P450 2D6 (Homo sapiens) (UniProt P10635). The experiment in a line: qHTS Assay for Inhibitors and Substrates of Cytochrome P450 2D6 (AID 891). Also: nearly all actives have a fitted effect of over 60% in size. Also: potency is read from the fitted curve at half-maximal effect.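 As to activity change, negative = inhibition: luciferin methyl ether substrate demethylated by CYP2D6 with NADPH regeneration; % is scaled to controls: 0 for no effect and ±100 for the full control effect.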 The gist of the method:
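Human CYP2D6 (5 nM) with 30 uM Luciferin-ME EGE (at Km) in 100 mM KPO4, compound preincubated 10 min, then NADPH regeneration system for 60 min at room temperature. Luciferin read by luminescence; normalized to 1.43 uM quinidine.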

In assay [9] the target is Cytochrome P450 2C19 (Homo sapiens) (UniProt P33261). Description: qHTS Assay for Inhibitors and Substrates of Cytochrome P450 2C19 (AID 899). Also: nearly all actives have a fitted effect of over 60% in size. Also: potency is read from the fitted curve at half-maximal effect. The gist of the method: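 Human CYP2C19 (5nM) with Luciferin-H EGE at 10uM (its KM) in 50mM KPO4 was preincubated with compound for 10 min at 37C. NADPH regeneration started a 60 min 37C reaction. Luciferin was read by luminescence, normalized to 57uM ketoconazole.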
Chain of Cytochrome P450 2C19 (Homo sapiens) (P33261 whole entry, looked up): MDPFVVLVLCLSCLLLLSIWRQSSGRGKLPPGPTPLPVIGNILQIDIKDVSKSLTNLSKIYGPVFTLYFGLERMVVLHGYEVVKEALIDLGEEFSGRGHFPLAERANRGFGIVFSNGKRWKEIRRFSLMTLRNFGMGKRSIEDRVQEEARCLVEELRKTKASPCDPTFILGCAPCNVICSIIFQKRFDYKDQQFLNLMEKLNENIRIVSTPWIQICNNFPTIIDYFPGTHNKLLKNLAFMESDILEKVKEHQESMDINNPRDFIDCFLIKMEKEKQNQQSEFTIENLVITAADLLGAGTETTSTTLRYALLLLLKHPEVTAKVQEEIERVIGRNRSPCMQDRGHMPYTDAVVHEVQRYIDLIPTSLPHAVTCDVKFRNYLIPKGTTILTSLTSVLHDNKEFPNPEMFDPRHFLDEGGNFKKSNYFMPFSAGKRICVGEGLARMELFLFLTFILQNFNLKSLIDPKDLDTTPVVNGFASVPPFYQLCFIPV

In assay [10] the target is Cytochrome P450 3A4 (Homo sapiens) (UniProt P08684). Description: qHTS Assay for Activators of Cytochrome P450 3A4 (AID 885). Also: nearly all actives have a fitted effect of over 65% in size. Put shortly: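 Quantitative HTS format: compounds preincubated with 20nM human CYP3A4 and Luciferin-PPXE substrate at KM, reaction started by NADPH regeneration, stopped after 60 min, luciferase luminescence read 20 min later.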

Chain of Cytochrome P450 2D6 (Homo sapiens) (P10635 whole entry, looked up): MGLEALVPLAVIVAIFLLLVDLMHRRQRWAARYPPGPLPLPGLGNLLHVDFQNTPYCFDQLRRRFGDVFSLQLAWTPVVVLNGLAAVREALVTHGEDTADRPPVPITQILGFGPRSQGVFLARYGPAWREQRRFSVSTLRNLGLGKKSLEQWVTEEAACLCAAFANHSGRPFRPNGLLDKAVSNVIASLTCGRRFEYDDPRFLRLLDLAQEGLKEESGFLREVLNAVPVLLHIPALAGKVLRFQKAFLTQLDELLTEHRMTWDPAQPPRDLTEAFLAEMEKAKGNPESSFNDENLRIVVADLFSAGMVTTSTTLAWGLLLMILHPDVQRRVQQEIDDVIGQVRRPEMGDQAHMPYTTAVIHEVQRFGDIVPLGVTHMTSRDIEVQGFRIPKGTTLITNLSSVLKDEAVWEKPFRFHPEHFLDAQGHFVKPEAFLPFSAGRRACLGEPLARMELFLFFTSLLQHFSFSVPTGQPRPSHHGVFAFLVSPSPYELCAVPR
Chain of Guanine nucleotide-binding protein G(i) subunit alpha-1 (Homo sapiens) (P63096 whole entry, looked up): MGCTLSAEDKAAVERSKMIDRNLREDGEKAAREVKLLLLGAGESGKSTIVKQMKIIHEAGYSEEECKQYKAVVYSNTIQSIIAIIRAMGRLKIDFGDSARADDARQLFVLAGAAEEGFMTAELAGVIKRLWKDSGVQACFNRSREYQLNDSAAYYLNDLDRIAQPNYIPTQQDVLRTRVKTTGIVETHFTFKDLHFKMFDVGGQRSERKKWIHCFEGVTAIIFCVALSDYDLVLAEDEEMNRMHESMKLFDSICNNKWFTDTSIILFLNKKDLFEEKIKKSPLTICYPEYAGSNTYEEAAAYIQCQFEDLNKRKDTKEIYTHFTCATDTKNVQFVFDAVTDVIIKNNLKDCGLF

For the molecule `CCCCOC(=O)c1ccc(N)cc1`, the outcome in [1], in [2], in assay [3] and in assay [4] was inactive.

On to `NC(=O)CC[C@@H](N)C(=O)O`, for which the call in assay [5] was inactive.

As to `CC(=O)Nc1ccccc1`, the molecule was called inactive in [1], in assay [2], in assay [3], in assay [4] and in assay [6].

Turning to `Cc1cc(=O)[nH]c(=S)[nH]1`, the molecule was classed as inactive in assay [1], in assay [2], in assay [3], in assay [4] and in assay [6].

With `NS(=O)(=O)c1ccc(C(=O)O)cc1`, the Potency result in [7], in [8] and in assay [9] was “inactive” throughout. Further, in assay [6], the activity change, negative = inhibition is -0.84% [at 11.4 µM].

As for `CCCCCC(N)=O`, the result in assay [1], in assay [2], in assay [3], in assay [4] and in assay [6] was inactive.

Regarding `O=C1C(c2[nH]c3ccccc3c2O)=Nc2ccccc21`, the molecule was classed as inactive in assay [1], in assay [2], in [3], in [4] and in assay [6].

On to `CCCC(O)C(CC)CO` (stereo not given), for which the outcome in assay [1], in assay [2], in assay [3], in assay [4] and in assay [6] was inactive.

For `CCN(CC)C(=O)c1cccc(C)c1`, the molecule was classed as inactive in assay [1], in assay [2], in assay [3] and in assay [4].

As to `Cc1c(N(C)C)c(=O)n(-c2ccccc2)n1C`, the molecule was called inactive in assay [1], in assay [2], in assay [3], in assay [4] and in assay [6].

Take `CC(=O)Nc1ccc(C(=O)O)cc1`: the result in assay [1], in assay [2], in assay [3], in assay [4] and in [6] was inactive.

With `CC1CC(OC(=O)c2ccccc2O)CC(C)(C)C1` (stereo not given), the outcome in assay [1], in [2], in assay [3] and in [4] was inactive.

`CN1C(C)(C)CCCC1(C)C`: in assay [5], the molecule was called inactive.

`CCCCCCCC(=O)OCC(COC(=O)CCCCCCC)OC(=O)CCCCCCC`: the call in assay [1], in assay [2], in assay [3], in assay [4] and in [6] was inactive.

Consider `C[n+]1ccccc1/C=N/O`, for which the molecule was called inactive in [6].

In the case of `FC(F)(F)C(Cl)Br` (stereo not given), the outcome in assay [1], in assay [2], in [3], in assay [4] and in assay [6] was inactive.

On to `O=C(O)CCCCC1CCSS1` (stereo not given), for which the molecule was called inactive in assay [1], in assay [2], in [3], in [4] and in assay [6].

With `O=C(c1ccccc1)C(O)c1ccccc1` (stereo not given), the result in assay [1], in assay [2], in assay [3], in [4] and in assay [6] was inactive.

As for `CC(=O)NS(=O)(=O)c1ccc(N)cc1`, the result in assay [1], in assay [2], in assay [3] and in [4] was inactive.

As for `CC(=O)Nc1cccc(O)c1`, the result in assay [1], in assay [2], in [3], in assay [4] and in assay [6] was inactive.

With `CC(=O)OCC(COC(C)=O)OC(C)=O`, the outcome in [1], in [2], in assay [3], in assay [4] and in [6] was inactive.

For the molecule `C[C@@H]1CCC[C@H](C)N1`, the Potency result in [7] and in assay [9] was “inactive” throughout.

Regarding `Nc1ccc(S(=O)(=O)c2ccc(N)cc2)cc1`, the call in assay [1], in assay [2], in assay [3] and in assay [4] was inactive.

For `COc1ccc(O)cc1`, the outcome in assay [1], in assay [2], in [3], in assay [4] and in assay [6] was inactive.

Turning to `O=C(O)COC(=O)Cc1ccccc1Nc1c(Cl)cccc1Cl`, the Potency in assay [7] was 1.58 µM (active).

In the case of `O=C1c2cccc(O)c2C(=O)c2c(O)cccc21`, the molecule was called inactive in assay [1], in assay [2], in assay [3], in [4] and in [6].

Turning to `C=CCNC(N)=S`, the result in [1], in assay [2], in assay [3], in assay [4] and in [6] was inactive.

For `Cc1cc(C)nc(NS(=O)(=O)c2ccc(N)cc2)n1`, the molecule was called inactive in assay [1], in assay [2], in assay [3], in assay [4] and in [10].

With `Cc1cccc(Nc2ccccc2C(=O)O)c1C`, the Potency in assay [7] is 7.94 µM (active). Besides, the result in assay [6] was inactive.

For the molecule `C[N+]1(C)CCCC(OC(=O)C(O)(c2ccccc2)c2ccccc2)C1` (stereo not given), in assay [6], the call was inactive.

As to `Cc1cc(NC(=O)C2=C(O)c3ccccc3S(=O)(=O)N2C)no1`, the molecule was called inactive in [6].

As for `CCCCCC(C)N` (stereo not given), the call in [6] was inactive.

Turning to `COc1ccc2cc(CCC(C)=O)ccc2c1`, in assay [10], the molecule was classed as inactive.

For `O=C1c2ccccc2S(=O)(=O)N1CCCCN1CCN(c2ncccn2)CC1`, the Potency in assay [9] was 0.631 µM (active).

With `CCOC(N)=O`, the result in assay [6] was inactive.

Consider `CC1CCc2cc(F)cc3c(=O)c(C(=O)O)cn1c23` (stereo not given), for which the result in [6] was inactive.

With `Cn1c([N+](=O)[O-])cnc1COC(N)=O`, the molecule was classed as inactive in assay [6].

`CC(N)CCCC(C)(C)O` (stereo not given): the call in [6] was inactive.

For `Cn1c(=O)c2c(ncn2CCO)n(C)c1=O`, the result in assay [6] was inactive.

`C/C=C/C(=O)N(CC)c1ccccc1C`: the molecule was classed as inactive in assay [6].

Turning to `Cc1c(NC(C)C)c(=O)n(-c2ccccc2)n1C`, the molecule was called inactive in assay [6].

Take `NC(=O)NC1NC(=O)NC1=O` (stereo not given): the call in assay [6] was inactive.

With `CCN(CC)CCOC(=O)C(c1ccccc1)c1ccccc1`, the Potency in assay [8] was 5.01 µM (active).

Turning to `O=C(Cn1ccnc1[N+](=O)[O-])NCCO`, the molecule was classed as inactive in assay [6]. In addition, the Potency entry in [9] was “inactive”.

Consider `NC(N)=NS(=O)(=O)c1ccc(N)cc1`, for which the molecule was called inactive in assay [6].

In the case of `NS(=O)(=O)c1cc(C2(O)NC(=O)c3ccccc32)ccc1Cl` (stereo not given), in [6], the molecule was called inactive.

As to `NC(=O)c1ccc([N+](=O)[O-])cc1Cl`, the molecule was classed as inactive in [6].

Take `O=C(O)c1cc(=O)c2ccccc2o1`: in [6], the result was inactive.

Consider `O=c1[nH]cnc2nc[nH]c12`, for which the molecule was classed as inactive in assay [6].

Regarding `CC(=O)NCc1c(I)c(NC(C)=O)c(I)c(C(=O)O)c1I`, the molecule was classed as inactive in [6].

In the case of `CC[N+](CC)(CC(=O)Nc1c(C)cccc1C)Cc1ccccc1`, the Potency in assay [8] is 0.0079 µM (active).
